The record followed here is PubChem BioAssay.

SMILES strings stand for the structures. Values joined by “and” are separate entries in the source; they are usually repeats but may differ in a detail not shown here. Equal values may be shown once. Inconclusive results are not listed. Active and inactive are the calls of the source.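 Rule for the calls, unless noted: active = normalized viability below 100% at a tested concentration; inactive = the rest.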

The nature of test [1]: growth inhibition of DIPG glioma cells, dose response, cell-based, SU-DIPG-XVII, MIPE5.0, CellTiter-Glo, qHTS (AID 1347060; cut-off not given, nearly all actives have AC50 up to about 26 µM;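 for AC50: cells exposed to compound for 48 hours before viability readout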). The following applies: SU-DIPG-XVII viability, CellTiter-Glo ATP luminescence.
Test [2] is described as follows: growth inhibition of DIPG glioma cells, dose response, cell-based, SU-DIPG-IV, MIPE4.0, CellTiter-Glo, qHTS (AID 1347063; cut-off not given, nearly all actives have AC50 up to about 30 µM;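 note: compound exposure lasted 48 hours before the viability readout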). The following applies: SU-DIPG-IV viability, CellTiter-Glo ATP luminescence. (In ATP-based viability assays light output follows the ATP content of the culture.)
Test [3] can be described thus: growth inhibition of DIPG glioma cells, dose response, cell-based, SU-DIPG-XIII, MIPE5.0, CellTiter-Glo, qHTS (AID 1347064; cut-off not given, nearly all actives have AC50 up to about 23 µM;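 note: cells exposed to compound for 48 hours before the viability read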). The following applies: SU-DIPG-XIII viability, CellTiter-Glo ATP luminescence.
A short description of test [4]: viability loss in pontine glioma line – cell-based, SU-DIPG-XXV, MIPE5.0, CellTiter-Glo, qHTS, dose response (AID 1347065; cut-off not given, nearly all actives have AC50 up to about 26 µM;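 note: cells exposed to compound for 48 hours before ATP readout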). The following applies: CellTiter-Glo ATP luminescence.
Test [5] is described as follows: SU-DIPG-XXV glioma cell viability, MIPE5.0 library, qHTS (AID 1347068; cut-off not given, nearly all actives have IC50 up to about 30 µM;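 for IC50: cells exposed to compound for 48 hours before viability readout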).
Test [6] can be described thus: sensitizers of A549 cells to miR-34 induction, primary screen, imaging, A549 dox-inducible miR-34, nuclei and caspase counts (AID 1347080;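 active = compounds whose cell count with miR-34 switched on is under 0.7 times the count with it off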). The following applies: A549 miR-34 inducible, Hoechst nuclei count, 48 h.
A short description of test [7]: survival rescue of mitochondrial mutant cells in low glucose, primary screen, MELAS cybrids, Rieske KO mouse fibroblasts, CellTiter-Glo (AID 1508586;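 active = mean z-score across replicates of 1.96 or higher in either the MELAS or the Rieske mutant cell line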;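 note: z relative to plate mean and SD of compound and empty wells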).
Test [8] in a line: SU-DIPG-VI glioma cell viability, MIPE4.0 library, CellTiter-Glo luminescence, qHTS (AID 1347066; cut-off not given, nearly all actives have AC50 up to about 30 µM;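 note: cells exposed to compound for 48 hours before readout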). The following applies: CellTiter-Glo ATP luminescence.
The nature of test [9]: ovarian cancer cell viability with rucaparib, profiling panel, oncology-focused library, rucaparib conditional (AID 1508598). The following applies: patient-derived ovarian cancer cells, CellTiter-Glo viability, 144 h, stronger effect = lower value.
The nature of test [10]: JHH-DIPG-1 glioma cell viability, MIPE5.0 library, CellTiter-Glo luminescence, qHTS (AID 1347067; cut-off not given, nearly all actives have AC50 up to about 26 µM;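 note: cells exposed to compound for 48 hours before readout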). The following applies: JHH-DIPG-1 glioma viability, CellTiter-Glo ATP luminescence.
Setting [11] is: stronger effect = lower value, cell number ratio, induced over uninduced.
[12] abbreviates: measured here: relative caspase fold change +Dox/-Dox.
[13] abbreviates: measured here: total cells with miR-34 induction, stronger effect = lower value.
Where [14] appears, read: measured here: total cells without miR-34 induction.
[15] abbreviates: MELAS cybrid survival, CellTiter-Glo 48 h, stronger effect = higher value.
[16] abbreviates: Rieske KO mouse fibroblast survival, CellTiter-Glo 72 h.

As usually defined, the AC50 is the midpoint of the concentration-response curve, whichever way the signal moves. For orientation: IC50 means the concentration needed to halve the response being measured. For orientation: viability means a read-out of living cells in per cent, often relative to untreated cells.

Regarding `Nc1cccc(-c2cc3c(Oc4cccc(O)c4)ncnc3[nH]2)c1`, the AC50 in test [1] was 1.66 µM (active); in [2], 11.8 µM (active); in test [3], 4.68 µM (active); in test [4], 5.25 µM (active). For the same compound, in [5], the IC50 is 8.33 µM (active). For the same compound, the fold change in [6] (setting [11]) was 1.45 (inactive); in [6] (setting [12]) it was 0.507. In addition, the cell count in test [6] (setting [13]) worked out at 1790; in [6] (setting [14]), 1240. In addition, the z-score in test [7] (setting [15]) was 0.0499 (inactive); in test [7] (setting [16]), -2.88.

Turning to `CNc1nccc(-c2cccnc2Oc2cc(C(=O)Nc3cccc(C(F)(F)F)c3)ccc2C)n1`, the half-maximal activity concentration (AC50) in test [1] is 3.72 µM (active); in [2], 13.2 µM (active); in test [3], 5.9 µM (active); in test [4], 5.9 µM (active). Besides, the IC50 in test [5] is 13.2 µM (active).

`CNC(=O)c1cc(Oc2ccc(NC(=O)Nc3ccc(Cl)c(C(F)(F)F)c3)c(F)c2)ccn1`: the AC50 was 16.6 µM (active) in [1], 13.2 µM (active) in test [2], 20.9 µM (active) in test [4] and 9.35 µM (active) in test [8]. Further, in [5], the 50% inhibitory concentration (IC50) is 20.9 µM (active). Besides, the fold change was 0.87 (inactive) in [6] (setting [11]) and 0.959 in test [6] (setting [12]). Further, the results for the cell count in test [6] (setting [13]) and in [6] (setting [14]) were 2520 and 2900, respectively. Moreover, the z-score in [7] (setting [15]) is -0.38 (inactive); in [7] (setting [16]) it was 1.02. The viability was 108% (inactive) in test [9] (at 0.000305 µM, OCI-C5x cells, with rucaparib 10 µM, 100% = cells with rucaparib alone); 90.4% (active) in test [9] (at 0.000305 µM, OCI-C5x cells, without rucaparib); 101% (inactive) in test [9] (at 0.000305 µM, OCI-P5x cells, with rucaparib 20 µM, 100% = cells with rucaparib alone); 104% (inactive) in [9] (at 0.000305 µM, OCI-P5x cells, without rucaparib); 108% (inactive) in test [9] (at 0.00122 µM, OCI-C5x cells, with rucaparib 10 µM, 100% = cells with rucaparib alone); 90.8% (active) in test [9] (at 0.00122 µM, OCI-C5x cells, without rucaparib). For the same compound, the viability in [9] (at 0.00122 µM, OCI-P5x cells, with rucaparib 20 µM, 100% = cells with rucaparib alone) is 109% (inactive); in [9] (at 0.00122 µM, OCI-P5x cells, without rucaparib), 106% (inactive); in test [9] (at 0.00488 µM, OCI-C5x cells, with rucaparib 10 µM, 100% = cells with rucaparib alone) it was 109% (inactive); in test [9] (at 0.00488 µM, OCI-C5x cells, without rucaparib), 98.5% (active); in test [9] (at 0.00488 µM, OCI-P5x cells, with rucaparib 20 µM, 100% = cells with rucaparib alone) it was 114% (inactive); in test [9] (at 0.00488 µM, OCI-P5x cells, without rucaparib) it was 109% (inactive). The viability in test [9] (at 0.0195 µM, OCI-C5x cells, with rucaparib 10 µM, 100% = cells with rucaparib alone) was 114% (inactive); in test [9] (at 0.0195 µM, OCI-C5x cells, without rucaparib), 91.4% (active); in [9] (at 0.0195 µM, OCI-P5x cells, with rucaparib 20 µM, 100% = cells with rucaparib alone), 115% (inactive); in [9] (at 0.0195 µM, OCI-P5x cells, without rucaparib) it was 116% (inactive); in test [9] (at 0.0781 µM, OCI-C5x cells, with rucaparib 10 µM, 100% = cells with rucaparib alone) it was 106% (inactive); in [9] (at 0.0781 µM, OCI-C5x cells, without rucaparib), 88.4% (active). In addition, the viability in test [9] (at 0.0781 µM, OCI-P5x cells, with rucaparib 20 µM, 100% = cells with rucaparib alone) was 115% (inactive); in [9] (at 0.0781 µM, OCI-P5x cells, without rucaparib), 110% (inactive); in [9] (at 0.313 µM, OCI-C5x cells, with rucaparib 10 µM, 100% = cells with rucaparib alone), 104% (inactive); in test [9] (at 0.313 µM, OCI-C5x cells, without rucaparib), 102% (inactive); in test [9] (at 0.313 µM, OCI-P5x cells, with rucaparib 20 µM, 100% = cells with rucaparib alone), 115% (inactive); in [9] (at 0.313 µM, OCI-P5x cells, without rucaparib) it was 117% (inactive). In addition, the viability was 107% (inactive) in [9] (at 1.25 µM, OCI-C5x cells, with rucaparib 10 µM, 100% = cells with rucaparib alone); 104% (inactive) in test [9] (at 1.25 µM, OCI-C5x cells, without rucaparib); 103% (inactive) in test [9] (at 1.25 µM, OCI-P5x cells, with rucaparib 20 µM, 100% = cells with rucaparib alone); 117% (inactive) in test [9] (at 1.25 µM, OCI-P5x cells, without rucaparib); 125% (inactive) in [9] (at 5 µM, OCI-C5x cells, with rucaparib 10 µM, 100% = cells with rucaparib alone); 105% (inactive) in test [9] (at 5 µM, OCI-C5x cells, without rucaparib). Moreover, the viability is 80.9% (active) in [9] (at 5 µM, OCI-P5x cells, with rucaparib 20 µM, 100% = cells with rucaparib alone) and 121% (inactive) in test [9] (at 5 µM, OCI-P5x cells, without rucaparib).

Turning to `CC(=O)Oc1cc2c(s1)CCN(C(C(=O)C1CC1)c1ccccc1F)C2` (stereo unspecified), the result in test [1], in test [4], in test [10] and in test [5] was inactive. For the same compound, the AC50 in test [2] was 16.6 µM (active). Moreover, the fold change in [6] (setting [11]) is 0.891 (inactive) and 0.933 (inactive); in test [6] (setting [12]), 0.621 and 0.805. For the same compound, the cell count in [6] (setting [13]) is 7600 and 7230; in test [6] (setting [14]) it was 8520 and 7750. Besides, the z-score in test [7] (setting [15]) was -1.04 (inactive) and -0.446 (inactive); in test [7] (setting [16]), -0.245 and 0.545.

With `O=c1ccn([C@@H]2O[C@H](CO)[C@@H](O)[C@@H]2F)c(=O)[nH]1`, the result in [1], in test [2], in test [4], in [8], in [10] and in test [5] was inactive.

In the case of `N#Cc1ccc(COC[C@H]2O[C@@H](n3c(NCc4ccc(Cl)c(Cl)c4)nc4c(N)ncnc43)[C@H](O)[C@@H]2O)cc1`, the AC50 in test [1] is 14.8 µM (active); in test [2], 2.35 µM (active); in test [4] it was 18.6 µM (active); in test [10], 18.6 µM (active). The outcome in test [8] was inactive.
